Screening results from PubChem BioAssay.
Hits are enriched below; roughly 6.8% of the tested compounds scored in any of these assays.
Pf Dd2 inh – P. falciparum Dd2 growth inhibition. AID 1159554. hit rate 2.3% among 94,000. activity change, % at 10 µM. SYBR Green, 72 h; stronger effect = lower value; in the data active = activity change below about -80%; inconclusive = no clear call, values can overlap the other calls
Tcruzi prolif – inhibitors of T. cruzi proliferation; inhibition, % at 8.34 µM; AID 624255; hit rate 5.9% among 77,000; T. cruzi beta-gal in NIH3T3, GalScreen luminescence, 90 h;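 active = mean inhibition above about 93%, with at least 55% of replicates each passing it, limit read from the data, passing the limit was not always enough; inconclusive = only one of those two conditions holds; inactive = neither condition holds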
C diff HTS – C. difficile growth inhibition. growth activity, negative = inhibition, % at 16 µg/mL (by protocol). hit rate 0.25% among 86,000. Clostridium difficile clinical isolate growth, OD600, 24 h; stronger effect = lower value;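 active = mean growth activity at or below -80% and every replicate also at or below -80%; inconclusive = mean at or below -80% but some replicate above -80%; inactive = mean growth activity above -80%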;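 also: 0% = DMSO wells and -100% = levofloxacin 16 µg/mL wells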
Starred values were filed as active, the others as inactive; ? = inconclusive; nt = not tested or not shown; ! = not active in a repeat.

SMILES	Pf Dd2 inh	Tcruzi prolif	C diff HTS
CCN1[C@@H]2c3ccc(C4=CCCC4)c(=O)n3C[C@@H]2[C@@H](CO)[C@@H]1C(=O)NC1Cc2ccccc2C1	-1	23	6
COCC(=O)N(C)C[C@H]1Oc2cc(C#CCN(C)C)ccc2S(=O)(=O)N([C@H](C)CO)C[C@@H]1C	30	56	0
O=C(C[C@@H]1CC[C@@H]2[C@H](COC[C@@H](O)CN2C(=O)Nc2cc(Cl)cc(Cl)c2)O1)N1CCOCC1	nt	25	63
C[C@@H]1CN([C@@H](C)CO)C(=O)c2cc(NC(=O)Cc3ccccc3)ccc2O[C@@H](C)CCCCO[C@@H]1CN(C)C(=O)Nc1cccc2ccccc12	-94*	1	13
O=C(C[C@@H]1CC[C@H]2[C@@H](COC[C@H](O)CN2Cc2cccc(F)c2)O1)NCC1CCCCC1	-1	-36	0
COc1ccc(S(=O)(=O)N(C)C[C@H]2Oc3c(NC(=O)Nc4ccccc4)cccc3C(=O)N([C@@H](C)CO)C[C@H]2C)cc1	-90*	47	nt
Cc1noc(C)c1S(=O)(=O)N(C)C[C@H]1OCCCC[C@@H](C)Oc2ccc(NC(=O)NC(C)C)cc2C(=O)N([C@@H](C)CO)C[C@@H]1C	-23	55	2
C[C@@H]1CN([C@@H](C)CO)C(=O)c2cccc(NC(=O)Nc3ccccc3)c2O[C@@H]1CN(C)C(=O)Nc1ccc2c(c1)OCO2	-85*	-3	nt
C[C@@H]1CN([C@@H](C)CO)C(=O)c2cccc(NC(=O)c3ccc(-c4nccs4)cc3)c2O[C@@H]1CN(C)Cc1ccc(C(=O)Nc2ccccc2N)cc1	-95*	87	3
O=S(=O)(c1ccccc1)N1C[C@H]2[C@@H](c3ccccc31)[C@@H](CO)N2Cc1ccc(F)cc1	2	84	27
CCNC(=O)C[C@@H]1CC[C@@H]2[C@H](COc3ccc(NC(=O)NC(C)C)cc3C(=O)N2C)O1	-5	16	-1
C[C@@H]1CCCCO[C@H](CN(C)C(=O)CCCN(C)C)[C@H](C)CN([C@@H](C)CO)C(=O)c2cc(NC(=O)Nc3ccc(C(F)(F)F)cc3)ccc2O1	-88*	62	nt
Cc1ccc(S(=O)(=O)N(C)C[C@@H]2OCc3ccccc3-c3c(n(C)c4ccccc34)C(=O)N([C@H](C)CO)C[C@@H]2C)cc1	-92*	nt	0
CN(C)CC#Cc1cccc(-c2nc(C(=O)N[C@@H]3CCN(Cc4ccccc4)C3)cc3c2[C@H](CCO)N(S(=O)C(C)(C)C)C3)c1 (stereo partly drawn)	-85*	nt	1
O=C(c1ccc(F)cc1)N1CC(=O)N2[C@H](C1)[C@@H](c1ccc(-c3cccnc3)cc1)[C@@H]2CO	-89*	nt	0
COc1ccc(NC(=O)N(C)C[C@@H]2OCCCC[C@@H](C)Oc3ccc(NC(=O)Nc4cccc5ccccc45)cc3C(=O)N([C@@H](C)CO)C[C@H]2C)cc1	29	41	1
Cc1cc(C)cc(NC(=O)Nc2ccc3c(c2)C(=O)N(C)[C@@H]2CC[C@@H](CC(=O)O)O[C@@H]2CO3)c1	7	4	0
CC(=O)N1[C@H](CO)[C@H](c2ccccc2)[C@@H]1CN(C(=O)c1ccccc1)C(C)C	8	85	8
C[C@@H]1CN([C@@H](C)CO)C(=O)c2cc(NC(=O)CCC(F)(F)F)ccc2O[C@@H](C)CCCCO[C@@H]1CN(C)C(=O)Nc1cccc2ccccc12	-89*	44	10
C[C@@H]1CCCCO[C@H](CN(C)C(=O)Nc2ccc(F)cc2)[C@@H](C)CN([C@@H](C)CO)C(=O)c2cc(NC(=O)C3CCCCC3)ccc2O1	-86*	66	8
CC(C)CC#Cc1ccc2c(c1)O[C@H](CN(C)S(=O)(=O)c1ccc(F)cc1)[C@H](C)CN([C@@H](C)CO)S2(=O)=O	-77	nt	9
C[C@@H]1CN([C@H](C)CO)C(=O)Cc2cc(NS(=O)(=O)c3cccs3)ccc2O[C@@H]1CN(C)C(=O)Nc1ccc(C(F)(F)F)cc1	17	15	-6
COc1cccc(C#Cc2ccc3c(c2)[C@@H]2[C@@H](CCN2C(=O)c2ccccc2F)[C@H](CO)N3)c1	-74	nt	15
COc1ccc(S(=O)(=O)N(C)C[C@H]2OCCCC[C@H](C)Oc3ccc(NC(=O)c4ccccc4)cc3C(=O)N([C@H](C)CO)C[C@H]2C)cc1	-87*	57	16
O=C(c1ccncc1)N1CC[C@@H]2[C@@H](CO)Nc3ccc(Br)cc3[C@@H]21	6	18	7
CCN1[C@@H]2c3ccc(-c4ccncc4)c(=O)n3C[C@@H]2[C@@H](CO)[C@@H]1C(=O)NCc1ccccc1	0	3	2
